Measurements from PubChem BioAssay AID1159580 (chemical genetic matrix, 2015).
Several values for one entry are separate records, joined by “and”; a condition that tells them apart may be missing. Equal entries are not always repeated. Among all 5,500 compounds or so, about 2,000 (36%) were called active. Inconclusive results (about 18%) are left out. No stated cut-off is given here; in the data, active means normalized growth mostly below about 0.91 (no sharp cut-off); inconclusive means no clear call, values can overlap the other calls; inactive means mostly above about 0.92. Some of the results follow.

Assay: chemical genetic growth profiling, strain panel (AID 1159580);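 further: tested at 20 µM; growth read once vehicle control cultures reached saturation at 30 °C; 1 = growth at the plate median or of vehicle wells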
Settings: S. cerevisiae deletion strains, growth OD
[1] = locus YAL013W, strain DEP1, stronger effect = lower value
[2] = locus YAL040C, strain CLN3, stronger effect = lower value
[3] = locus YCL061C, strain MRC1 (second series), stronger effect = lower value
[4] = locus YDR363W, strain ESC2, stronger effect = lower value
[5] = locus YER002W, strain NOP16, stronger effect = lower value
[6] = locus YGR229C, strain SMI1, stronger effect = lower value
[7] = locus YMR307W, strain GAS1, stronger effect = lower value
[8] = locus YNL128W, strain TEP1, stronger effect = lower value
[9] = locus YNL175C, strain NOP13, stronger effect = lower value
[10] = locus YNL197C, strain WHI3, stronger effect = lower value
[11] = locus YNL224C, strain SQS1, stronger effect = lower value
[12] = locus YNL322C, strain KRE1, stronger effect = lower value
[13] = locus YOR083W, strain WHI5 (second series), stronger effect = lower value
[14] = locus YPL241C, strain CIN2, stronger effect = lower value

Measured: normalized growth

CCCCN1CCC(COC(=O)c2cc(Cl)c(N)c3c2OCCO3)CC1
inactive: [1] 0.976 | [2] 0.973 | [3] 0.987 | locus YDR150W, strain NUM1, stronger effect = lower value 0.997 | [4] 0.968 | [5] 0.987 | [6] 0.966 | [7] 0.989 | [8] 0.991 | locus YNL153C, strain GIM3, stronger effect = lower value 0.996 | [9] 1 | [10] 0.991 | [11] 1.01 | [12] 0.982 | [13] 0.989 | [14] 0.993

CNC(=O)Oc1ccc2c(c1)[C@]1(C)CCN(C)[C@@H]1N2C
inactive: [1] 1.03 | locus YAL021C, strain ccr4, stronger effect = lower value 1 | locus YAL026C, strain drs2, stronger effect = lower value 1 | locus YAL030W, strain snc1, stronger effect = lower value 1.02 | locus YBL061C, strain skt5, stronger effect = lower value 1.02 | locus YBR009C, strain hhf1, stronger effect = lower value 0.998 | locus YBR021W, strain FUR4, stronger effect = lower value 0.99 | locus YBR023C, strain chs3, stronger effect = lower value 1.02 | locus YBR171W, strain sec66, stronger effect = lower value 1.03 | locus YBR229C, strain ROT2, stronger effect = lower value 1.01 | locus YBR231C, strain swc5, stronger effect = lower value 1.01 | locus YBR279W, strain paf1, stronger effect = lower value 1.03 | locus YCL011C, strain gbp2, stronger effect = lower value 1.03 | locus YCL016C, strain dcc1, stronger effect = lower value 1.05 | locus YCL029C, strain bik1, stronger effect = lower value 1.01 | locus YCL061C, strain MRC1, stronger effect = lower value 1.01 | locus YCL069W, strain vba3, stronger effect = lower value 1.02 | locus YCR088W, strain abp1, stronger effect = lower value 1.02 | locus YDL005C, strain med2, stronger effect = lower value 1.02 | locus YDL035C, strain GPR1, stronger effect = lower value 1.01 | locus YDL040C, strain nat1, stronger effect = lower value 1 | locus YDL074C, strain BRE1, stronger effect = lower value 1.04 | locus YDL101C, strain DUN1, stronger effect = lower value 1.01 | locus YDL134C, strain PPH21, stronger effect = lower value 1.04 | locus YDL185W, strain tfp1, stronger effect = lower value 0.992 | locus YDL192W, strain arf1, stronger effect = lower value 1.02 | locus YDR001C, strain nth1, stronger effect = lower value 1.01 | locus YDR069C, strain doa4, stronger effect = lower value 0.998 | locus YDR101C, strain arx1, stronger effect = lower value 1.02 | locus YDR137W, strain rgp1, stronger effect = lower value 1.05 | locus YDR159W, strain sac3, stronger effect = lower value 0.969 | locus YDR162C, strain NBP2, stronger effect = lower value 1.03 | locus YDR195W, strain ref2 0.977 | locus YDR297W, strain sur2, stronger effect = lower value 1.01 | locus YDR318W, strain mcm21, stronger effect = lower value 1.01 | locus YDR334W, strain swr1, stronger effect = lower value 1.02 | locus YDR335W, strain msn5, stronger effect = lower value 1.01 | locus YDR388W, stronger effect = lower value 1.01 | locus YDR392W, strain spt3, stronger effect = lower value 0.816 | locus YDR502C, strain sam2, stronger effect = lower value 1.01 | locus YEL003W, strain gim4, stronger effect = lower value 1.01 | locus YEL037C, strain rad23, stronger effect = lower value 1.01 | locus YEL061C, strain CIN8 (second series), stronger effect = lower value 1.02 | locus YEL061C, strain CIN8, stronger effect = lower value 1.01 | locus YER015W, strain faa2, stronger effect = lower value 1.01 | locus YER016W, strain bim1, stronger effect = lower value 1.02 | locus YER110C, stronger effect = lower value 1.02 | locus YER111C, strain swi4, stronger effect = lower value 1.01 | locus YER155C, strain BEM2 (second series), stronger effect = lower value 0.99 | locus YER155C, strain BEM2, stronger effect = lower value 0.993 | locus YER167W, strain BCK2, stronger effect = lower value 1.02 | locus YFR010W, strain ubp6, stronger effect = lower value 1.01 | locus YGL078C, strain dbp3, stronger effect = lower value 1.01 | locus YGL086W, strain mad1, stronger effect = lower value 0.999 | locus YGL167C, strain pmr1, stronger effect = lower value 1.02 | locus YGL173C, strain kem1, stronger effect = lower value 1.01 | locus YGL227W, strain vid30, stronger effect = lower value 1.01 | locus YGL240W, strain doc1, stronger effect = lower value 0.992 | locus YGL248W, strain PDE1, stronger effect = lower value 1.01 | locus YGL253W, strain hxk2, stronger effect = lower value 0.989 | locus YGR135W, strain pre9, stronger effect = lower value 1.03 | [6] 1.01 | locus YGR252W, strain gcn5, stronger effect = lower value 1.03 | locus YHR013C, strain ard1, stronger effect = lower value 0.981 | locus YHR027C, strain rpn1, stronger effect = lower value 1.03 | locus YHR030C, strain SLT2, stronger effect = lower value 1.01 and 0.983 | locus YHR079C, strain IRE1 (second series), stronger effect = lower value 1 | locus YHR079C, strain IRE1, stronger effect = lower value 0.97 | locus YHR094C, strain hxt1, stronger effect = lower value 1.01 | locus YHR129C, strain ARP1, stronger effect = lower value 1.02 | locus YHR142W, strain chs7, stronger effect = lower value 1.04 | locus YHR200W, strain rpn10, stronger effect = lower value 1.01 | locus YIL066C, strain RNR3, stronger effect = lower value 1 | locus YIL073C, strain SPO22, stronger effect = lower value 0.995 | locus YIL125W, strain kgd1, stronger effect = lower value 0.999 | locus YIR030C, strain dcg1, stronger effect = lower value 0.992 | locus YJL092W, strain hpr5, stronger effect = lower value 1.01 | locus YJL095W, strain BCK1 (second series), stronger effect = lower value 1.03 | locus YJL095W, strain BCK1, stronger effect = lower value 1.04 and 0.989 | locus YJL115W, strain asf1, stronger effect = lower value 1.02 | locus YJL129C, strain trk1, stronger effect = lower value 1.08 | locus YJL134W, strain LCB3, stronger effect = lower value 1.01 | locus YJL154C, strain vps35, stronger effect = lower value 1.01 | locus YJL164C, strain tpk1, stronger effect = lower value 0.992 | locus YJL166W, strain qcr8, stronger effect = lower value 1.02 | locus YJL168C, strain set2, stronger effect = lower value 1.01 | locus YJL187C, strain SWE1 (second series), stronger effect = lower value 1.03 | locus YJL187C, strain SWE1, stronger effect = lower value 1.01 | locus YJR043C, strain POL32, stronger effect = lower value 1.04 | locus YJR066W, strain TOR1, stronger effect = lower value 0.954 | locus YJR075W, strain HOC1, stronger effect = lower value 1.03 | locus YKL009W, strain mrt4, stronger effect = lower value 1.02 | locus YKL068W, stronger effect = lower value 0.999 | locus YKL085W, strain MDH1 (second series), stronger effect = lower value 0.997 | locus YKL085W, strain MDH1, stronger effect = lower value 0.997 | locus YKL160W, strain elf1, stronger effect = lower value 1.02 | locus YKL190W, strain CNB1, stronger effect = lower value 1.01 | locus YKR001C, strain vps1, stronger effect = lower value 1.02 | locus YKR026C, strain gcn3, stronger effect = lower value 1.02 | locus YKR091W, strain srl3, stronger effect = lower value 1.02 | locus YLL001W, strain dnm1, stronger effect = lower value 1.07 | locus YLL026W, stronger effect = lower value 1.01 | locus YLL041C, strain sdh2, stronger effect = lower value 1 | locus YLR027C, strain aat2, stronger effect = lower value 0.998 | locus YLR039C, strain RIC1, stronger effect = lower value 1.12 | locus YLR058C, strain SHM2, stronger effect = lower value 1.01 | locus YLR102C, strain apc9, stronger effect = lower value 1 | locus YLR113W, strain HOG1, stronger effect = lower value 0.991 | locus YLR221C, strain rsa3, stronger effect = lower value 1.04 | locus YLR258W, strain gsy2, stronger effect = lower value 1 | locus YLR262C, strain YPT6 (second series), stronger effect = lower value 1.05 | locus YLR262C, strain YPT6, stronger effect = lower value 1.19 | locus YLR268W, strain sec22, stronger effect = lower value 1.02 | locus YLR320W, strain mms22, stronger effect = lower value 1.06 | locus YLR330W, strain CHS5, stronger effect = lower value 1.01 | locus YLR342W, strain FKS1 (second series), stronger effect = lower value 1.03 | locus YLR342W, strain FKS1, stronger effect = lower value 1.02 | locus YLR357W, strain rsc2, stronger effect = lower value 1.02 | locus YLR370C, strain arc18, stronger effect = lower value 1.03 | locus YLR371W, strain rom2, stronger effect = lower value 1 | locus YLR384C, strain iki3, stronger effect = lower value 1.02 | locus YLR418C, strain cdc73, stronger effect = lower value 0.991 | locus YML016C, strain PPZ1, stronger effect = lower value 1.01 | locus YML032C, strain rad52, stronger effect = lower value 1.01 | locus YML120C, strain ndi1, stronger effect = lower value 1.05 | locus YML124C, strain tub3, stronger effect = lower value 1.01 | locus YMR058W, strain fet3, stronger effect = lower value 1.01 | locus YMR078C, strain ctf18, stronger effect = lower value 0.996 | locus YMR125W, strain sto1, stronger effect = lower value 1.04 | locus YMR129W, stronger effect = lower value 1.01 | locus YMR205C, strain PFK2, stronger effect = lower value 1.02 | locus YMR223W, strain ubp8, stronger effect = lower value 1.01 | locus YMR231W, strain pep5, stronger effect = lower value 1 | locus YMR263W, strain SAP30, stronger effect = lower value 1.01 | [7] 1.03 | locus YNL067W, strain RPL9B, stronger effect = lower value 1.03 | locus YNL071W, strain lat1, stronger effect = lower value 1.01 | [8] 1.01 | locus YNL183C, strain NPR1, stronger effect = lower value 0.944 | locus YNL209W, strain ssb2, stronger effect = lower value 1.02 | locus YNL233W, strain BNI4, stronger effect = lower value 1.02 | locus YNL248C, strain rpa49, stronger effect = lower value 0.969 | locus YNL250W, strain rad50, stronger effect = lower value 1.01 | locus YNL271C, strain bni1, stronger effect = lower value 0.999 | locus YNL298W, strain CLA4, stronger effect = lower value 1.01 | locus YNL307C, strain MCK1, stronger effect = lower value 1.01 | locus YNL322C, strain KRE1 (second series), stronger effect = lower value 1.02 | locus YNR049C, strain mso1, stronger effect = lower value 1.01 | locus YNR052C, strain pop2, stronger effect = lower value 1 | locus YOL006C, strain TOP1, stronger effect = lower value 0.963 | locus YOL012C, strain htz1 0.928 | locus YOL147C, strain pex11, stronger effect = lower value 1 | locus YOR001W, strain rrp6, stronger effect = lower value 0.96 | locus YOR061W, strain CKA2, stronger effect = lower value 1.02 | locus YOR069W, strain VPS5, stronger effect = lower value 1.01 | locus YOR070C, strain gyp1, stronger effect = lower value 1.03 | locus YOR080W, strain dia2, stronger effect = lower value 1.02 | locus YOR083W, strain WHI5, stronger effect = lower value 1.03 | locus YOR106W, strain vam3, stronger effect = lower value 1.04 | locus YOR136W, strain idh2, stronger effect = lower value 1.02 | locus YOR144C, strain elg1, stronger effect = lower value 1.01 | locus YOR184W, strain ser1, stronger effect = lower value 1.06 | locus YOR231W, strain MKK1, stronger effect = lower value 0.96 | locus YOR265W, strain rbl2, stronger effect = lower value 1.01 | locus YOR270C, strain vph1, stronger effect = lower value 1.13 | locus YOR290C, strain snf2, stronger effect = lower value 1.07 | locus YOR316C, strain cot1, stronger effect = lower value 1.02 | locus YPL051W, strain arl3, stronger effect = lower value 0.978 | locus YPL078C, strain atp4, stronger effect = lower value 0.997 | locus YPL106C, strain sse1, stronger effect = lower value 1.06 | locus YPL240C, strain hsp82, stronger effect = lower value 1.03 | [14] 1.01 | locus YPL256C, strain CLN2, stronger effect = lower value 0.986 | locus YPR119W, strain clb2, stronger effect = lower value 1.01 | locus YPR141C, strain kar3, stronger effect = lower value 1.01 | locus YPR163C, strain tif3, stronger effect = lower value 1.03 | locus YPR167C, strain met16, stronger effect = lower value 1.01 | strain wtn01, stronger effect = lower value 1.01

CN(C)CC[C@@H](c1ccc(Br)cc1)c1ccccn1
inactive: [2] 1.05 | [3] 0.993 | [4] 0.97 | [5] 0.99 | locus YGR078C, strain PAC10, stronger effect = lower value 0.991 | [7] 1.01 | [8] 0.984 | [9] 0.988 | [10] 0.928 | [11] 0.985 | [12] 0.983 | [13] 0.912 | locus YPL055C, strain LGE1, stronger effect = lower value 1
